Reference: ChEMBL document CHEMBL1961873, “Compounds: GSK PKIS; Assays: Nanosyn kinase panel” (2012)

What follows are compounds tested against T1, Tyrosine-protein kinase Tec (Homo sapiens) (UniProt P42680). Conditions: at 0.1 µM.
T1 sequence (whole entry): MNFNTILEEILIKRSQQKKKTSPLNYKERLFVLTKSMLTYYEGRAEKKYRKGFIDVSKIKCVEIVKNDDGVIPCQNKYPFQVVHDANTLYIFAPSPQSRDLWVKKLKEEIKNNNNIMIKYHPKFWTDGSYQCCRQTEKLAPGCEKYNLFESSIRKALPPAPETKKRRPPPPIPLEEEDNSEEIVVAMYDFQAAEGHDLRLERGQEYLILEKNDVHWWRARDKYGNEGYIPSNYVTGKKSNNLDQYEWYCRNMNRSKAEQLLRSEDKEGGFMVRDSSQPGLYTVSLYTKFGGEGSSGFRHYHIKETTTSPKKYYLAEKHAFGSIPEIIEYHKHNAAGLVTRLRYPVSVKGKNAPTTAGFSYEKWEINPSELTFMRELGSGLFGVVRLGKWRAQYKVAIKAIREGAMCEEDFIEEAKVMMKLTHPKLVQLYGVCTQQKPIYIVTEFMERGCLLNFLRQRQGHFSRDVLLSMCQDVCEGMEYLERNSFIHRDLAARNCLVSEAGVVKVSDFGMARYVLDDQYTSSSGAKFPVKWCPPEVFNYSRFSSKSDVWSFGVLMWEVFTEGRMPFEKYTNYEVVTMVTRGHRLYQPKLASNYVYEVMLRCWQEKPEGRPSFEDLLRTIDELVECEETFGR

| SMILES | inhibition [%] |
| --- | --- |
| COc1cc2ncnc(Nc3ccc(C)c(O)c3)c2cc1OC | 11.1 |
| Cc1cc(-c2ccccn2)cc(C)c1/C=C/c1cncc(-c2nn[nH]n2)c1 | 4.67 |
| CC(C)c1ccc2c(c1)NC(=O)/C2=N/Nc1ccc(S(N)(=O)=O)cc1 | 1.22 |
| CCn1c(-c2nonc2N)nc2ccc(F)cc21 | 6.29 |
| CN(c1ccc(NC(=O)Nc2ccc(OC(F)(F)F)cc2)cc1)c1ccnc(Nc2cccc(S(N)(=O)=O)c2)n1 | 0.44 |
| c1ccc(Nc2ncc(-c3ccccc3)o2)cc1 | 4.25 |
| CCOc1nccc2c1nc(-c1nonc1N)n2CC | 3.96 |
| COc1cccc(-n2ncc3c(N/N=C/c4ccc(S(C)(=O)=O)cc4)ncnc32)c1 | -0.19 |
| Cc1ccc2c(-c3ccnc(Nc4cccc(C(F)(F)F)c4)n3)c(-c3ccccc3)nn2n1 | 8.8 |
| NS(=O)(=O)c1cccc(Nc2cc(-c3ccc(F)cc3)n[nH]2)c1 | 3.27 |
| CCCN1CCCC(c2ccc(Nc3nc(Nc4cc(F)ccc4C(N)=O)c4cc[nH]c4n3)c(OC)c2)C1 (centres undefined) | 4.67 |
| c1ccc(Cc2nc3ccc(Nc4ncnc5ccccc45)cc3[nH]2)cc1 | 4.4 |
| CN1CCN(C(=O)c2ccc(NC(=O)Nc3ccc(N(C)c4ccnc(Nc5ccc(CS(C)(=O)=O)cc5)n4)cc3)cc2)CC1 | 10.1 |
| N#Cc1cccc(Nc2nccc(-c3cnn4ncccc34)n2)c1 | 8.87 |
| Nc1nccc(-c2c(-c3ccc(F)cc3)ncn2CCCN2CCOCC2)n1 | 3.86 |
| COc1cc(/C=N/Nc2ncnc3c2cnn3C(C)C)ccc1O | 3.27 |
| O=C(Nc1ccc(Oc2ccc3[nH]c(NC(=O)c4ccco4)nc3c2)cc1)Nc1cc(C(F)(F)F)ccc1F | -1.71 |

| SMILES | inhibition [%] |
| --- | --- |
| Cc1ccc(Nc2ccnc(Nc3cccc(C(N)=O)c3)n2)cc1O | 18 |
| COC(=O)c1cncc(/C=C/c2c(C)cc(O)cc2C)c1 | 6.12 |
| Cc1cc(O)cc(C)c1/C=C/c1cncc(C(=O)N(C)C)c1 | 3.84 |
| NC(=O)c1cccc(Nc2nccc(Nc3cccc(F)c3)n2)c1 | 6.51 |
| COc1cc2ncnc(Nc3ccc4c(cnn4Cc4ccccc4)c3)c2cc1OC | 3.95 |
| CCn1c(-c2nonc2N)nc2c(C#CC(C)(C)O)nc(OCCNC)cc21 | 5.49 |
| Nc1nccc(C#Cc2cncnc2Nc2ccc(OCc3cccc(F)c3)c(Cl)c2)n1 | 5.34 |
| COC(=O)Nc1nc2cc(Oc3ccc(NC(=O)Nc4cccc(Br)c4)cc3)ccc2[nH]1 | 4.37 |
| O=C1Nc2ccccc2/C1=C/Nc1ccc2[nH]c(=O)[nH]c2c1 | 9.34 |
| NS(=O)(=O)c1ccc(Nc2cc(-c3cccc(O)c3)n[nH]2)cc1 | 5.22 |
| COc1cc2ncn(-c3cc(OCc4ccccc4S(C)(=O)=O)c(C#N)s3)c2cc1OC | 7.94 |
| CC(C)c1ccc(Nc2nccc(-c3cnn4ncccc34)n2)cc1 | 2.28 |
| NS(=O)(=O)c1ccc(N/N=C2\C(=O)Nc3ccc(Cl)cc32)cc1 | 4.2 |
| FC(F)(F)c1ccc(-c2nn3ncccc3c2-c2ccnc(Nc3ccc4c(c3)OCCO4)n2)cc1 | 3.97 |
| Nc1ccc(C#Cc2cncnc2Nc2ccc(OCc3cccc(F)c3)c(Cl)c2)cc1 | -0.48 |
| Cc1ccc(O)cc1Nc1ccnc2ccc(S(C)(=O)=O)cc12 | 77.9 |
| NS(=O)(=O)c1ccc(NC=C2C(=O)Nc3ccc4ncsc4c32)cc1 | 5.73 |
